In the supplement of paper PMC6897291:
Where a name gives a salt, the structure may show the parent alone.

What follows are compounds tested on U-2932 (assay: growth inhibition by drug alone (1 - RLU/untreated control) (fraction); higher = stronger inhibition). Conditions: 10 nM; time (day): 3; 177Lu-lilotomab satetraxetan 0 ug/ml.
In short: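 Compound doses on the pre-printed Selleck Cambridge Cancer Compound library plates were 10/100 nM for RIVA cells and 10/1,000 nM for U-2932 cells, seeded at 3,000 cells/well. Before seeding, cells were washed after 18 h with or without a radiolabelled anti-CD37 antibody conjugate (~600 MBq/mg; 0.5 µg/ml RIVA, 1 µg/ml U-2932). Growth inhibition was derived from RealTime-Glo luminescence relative to untreated no-drug control wells. Readings were taken daily starting on day 3, each after 1 h at 37°C, and each well's RLU was divided by the mean of 48 such wells per plate and subtracted from 1.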

Row | Compound | growth inhibition by drug alone
1 | COc1ccc(S(=O)(=O)Nc2cccnc2Nc2ccc(O)cc2)cc1 | 0.0231
2 | C[C@]12CCC(=O)C=C1CC[C@@H]1[C@@H]2[C@@H](O)C[C@@]2(C)[C@H]1CC[C@]2(O)C(=O)CO [Hydrocortisone (Cortisol)] | 0.112
3 | COc1cc(OC2CCN(C)CC2)ccc1Nc1ncc2c(n1)n(C1CCCC1)c(=O)n2C | -0.0462
4 | Nc1nc(F)nc2c1ncn2[C@@H]1O[C@H](CO)[C@@H](O)[C@@H]1O [Fludarabine (Fludara)] | 0.0811
5 | Nc1nc(Nc2ccc(S(N)(=O)=O)cc2)nn1C(=O)c1c(F)cccc1F | 0.0686
6 | Nc1ncn([C@@H]2O[C@H](CO)[C@@H](O)[C@H]2O)c(=O)n1 [Azacitidine (Vidaza)] | -0.0982
7 | COc1cc2nccc(Oc3ccc(NC(=O)NC4CC4)c(Cl)c3)c2cc1C(N)=O [E7080 (Lenvatinib)] | -0.0768
8 | Nc1ccn([C@@H]2O[C@H](CO)[C@@H](O)[C@@H]2O)c(=O)n1 [Cytarabine] | -0.00637
9 | Nc1cccc2c1C(=O)N(C1CCC(=O)NC1=O)C2=O (stereo not drawn) [Pomalidomide] | 0.00761
10 | CN(C)c1nc(N(C)C)nc(N(C)C)n1 [Altretamine (Hexalen)] | -0.0883
11 | Cc1[nH]c(/C=C2\C(=O)Nc3ccc(S(=O)(=O)N(C)c4cccc(Cl)c4)cc32)c(C)c1C(=O)N1CCN(C)CC1 | -0.0104
12 | O=C(O[C@@H]1Cc2c(O)cc(O)cc2O[C@@H]1c1cc(O)c(O)c(O)c1)c1cc(O)c(O)c(O)c1 [(-)-Epigallocatechin gallate] | 0.0464
13 | CCc1c2c(nc3ccc(OC(=O)N4CCC(N5CCCCC5)CC4)cc13)-c1cc3c(c(=O)n1C2)COC(=O)[C@]3(O)CC [Irinotecan HCl Trihydrate (Campto)] | -0.0148
14 | S=C(NCc1ccc2c(c1)OCO2)N1CCN(c2ncnc3c2oc2ccccc23)CC1 [Amuvatinib (MP-470)] | 0.138
15 | COc1ccc2c3n(c(=NC(=O)c4cccnc4)nc2c1OC)CCN3 | 0.1
16 | C#Cc1cccc(Nc2ncnc3cc(OCCOC)c(OCCOC)cc23)c1 [Erlotinib HCl] | 0.33
17 | Cc1ccc(-c2cc(C(F)(F)F)nn2-c2ccc(S(N)(=O)=O)cc2)cc1 [Celecoxib] | -0.0761
18 | N#CC[C@H](C1CCCC1)n1cc(-c2ncnc3[nH]ccc23)cn1 | 0.018
19 | CCc1cncnc1N1CCN(Cc2nc3ccc(C(F)(F)F)cc3[nH]2)CC1 | 0.0983

Row | Compound | growth inhibition by drug alone
20 | CCN(CC)C(=S)SSC(=S)N(CC)CC [Disulfiram (Antabuse)] | 0.0412
21 | CC(C)[C@H](C(=O)Nc1ccc(C(=O)NO)cc1)c1ccccc1 | 0.0244
22 | CC(=O)O[C@]1(C(C)=O)CC[C@H]2[C@@H]3C=C(C)C4=CC(=O)CC[C@]4(C)[C@H]3CC[C@@]21C [Megestrol Acetate] | 0.119
23 | COc1cc2ncnc(Nc3cccc(Br)c3)c2cc1OC | 0.0352
24 | N#Cc1ccc(C(c2ccc(C#N)cc2)n2cncn2)cc1 [Letrozole] | -0.0916
25 | CC(=O)c1c(C)c2cnc(Nc3ccc(N4CCNCC4)cn3)nc2n(C2CCCC2)c1=O | 0.0532
26 | COc1cccc2c1C(=O)c1c(O)c3c(c(O)c1C2=O)C[C@@](O)(C(=O)CO)C[C@@H]3O[C@H]1C[C@H](N)[C@H](O)[C@H](C)O1 [Doxorubicin (Adriamycin)] | 0.258
27 | CC(C)(C)c1[nH]cnc1/C=c1\[nH]c(=O)/c(=C/c2ccccc2)[nH]c1=O [NPI-2358 (Plinabulin)] | 0.142
28 | COc1cc(Nc2ncc3c(n2)-c2ccc(Cl)cc2C(c2c(F)cccc2OC)=NC3)ccc1C(=O)O [MLN8237 (Alisertib)] | 0.00882
29 | O=c1[nH]cc(F)c(=O)[nH]1 [Adrucil (Fluorouracil)] | 0.0617
30 | CC(C)c1ccc(Cn2ccc3c4c(N)nc(NC5CC5)nc4ccc32)cc1 | 0.155
31 | CC/C(=C(\c1ccccc1)c1ccc(OCCN(C)C)cc1)c1ccccc1 [Tamoxifen Citrate (Nolvadex)] | 0.0699
32 | Cn1cc(C2=C(c3ccc(Cl)cc3Cl)C(=O)NC2=O)c2ccccc21 | -0.00858
33 | c1ccc(-c2nn3c(c2-c2ccnc4cc(OCCN5CCOCC5)ccc24)CCC3)nc1 | 0.0304
34 | O=C(NCCS(=O)(=O)c1ccc(C(F)(F)F)cn1)c1ccc(Cl)cc1 | -0.00204
35 | Cc1ccc(S(=O)(=O)C=CC#N)cc1 | 0.107
36 | CCC1=C[C@@H]2CN(C1)Cc1c([nH]c3ccccc13)[C@@](C(=O)OC)(c1cc3c(cc1OC)N(C)[C@H]1[C@@](O)(C(=O)OC)[C@H](OC(C)=O)[C@]4(CC)C=CCN5CC[C@]31[C@@H]54)C2 [Vinorelbine (Navelbine)] | 0.571
37 | Cc1cc(Nc2cc(N3CCN(C)CC3)nc(/C=C/c3ccccc3)n2)n[nH]1 | -0.0691
38 | CN(N=O)C(=O)N[C@@H](C=O)[C@@H](O)[C@H](O)[C@H](O)CO [Streptozotocin (Zanosar)] | -0.0672
